Shown are actives, neighbours in structure and some others; about 21% of the full set was active somewhere.
CYP2C19 inh – human CYP2C19 inhibition; P33261; CYP2C19 Supersomes, luciferin-H EGE luminescence, 30 min; inhibition, % at 5 µM; hit rate 21% among 96,000;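 active = CYP2C19 inhibition above a set limit at 5 µM in the primary screen, cut at about 50% in these data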
MRP-1 activ – activates MRP-1; H69AR cells + doxorubicin, viability rescue, CellTiter-Glo; viability increase, % at 10 µM; hit rate 0.61% among 140,000;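 active = viability gain under doxorubicin at or above a set limit, the compound median plus 3 SD, cut at about 4.7% in these data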;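 note: MRP-1 overexpressing cells given doxorubicin 25 µM after compound pretreatment; 18-22 h compound pretreatment then 72 h with doxorubicin before readout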
CYP2C9 inhib – human CYP2C9 inhibition. CYP2C9 Supersomes, luciferin-H conversion, luminescence. inhibition, % at 5 µM. hit rate 20% among 96,000. AID 777;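 active = blocking of liver enzyme CYP2C9 beyond about 50% at 5 µM, limit read from the data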
Target sequence (P11712 whole entry, looked up): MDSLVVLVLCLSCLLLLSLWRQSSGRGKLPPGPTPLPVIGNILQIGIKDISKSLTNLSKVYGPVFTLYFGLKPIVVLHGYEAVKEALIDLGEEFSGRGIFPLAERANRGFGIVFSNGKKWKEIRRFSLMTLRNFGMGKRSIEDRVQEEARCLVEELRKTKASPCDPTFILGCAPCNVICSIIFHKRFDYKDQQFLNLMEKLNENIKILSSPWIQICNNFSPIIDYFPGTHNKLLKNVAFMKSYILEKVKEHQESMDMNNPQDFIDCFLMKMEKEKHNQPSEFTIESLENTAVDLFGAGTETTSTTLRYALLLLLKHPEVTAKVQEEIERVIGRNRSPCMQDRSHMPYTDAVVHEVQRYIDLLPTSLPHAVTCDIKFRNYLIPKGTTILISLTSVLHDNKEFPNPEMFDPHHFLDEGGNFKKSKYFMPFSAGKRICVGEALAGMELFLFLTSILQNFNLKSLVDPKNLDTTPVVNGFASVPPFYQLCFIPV
MRP resist rev – MRP-mediated drug resistance reversal; AID 602; hit rate 0.04% among 85,000; differential viability (reversal), % at 10 µM; H69AR cells + 2 uM doxorubicin, CellTiter-Glo, 72 h;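 active = viability drop by adding the cancer drug above about 55%, with treated viability meeting a 40% cutoff, limit read from the data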;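 note: larger differential means the compound sensitizes cells more to doxorubicin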
CYP2C19 act – increases human CYP2C19 enzyme activity. P33261. recombinant CYP2C19, luciferin-H EGE luminescence; active compounds read high; 0 = fully inhibited enzyme, 1 = untreated enzyme. activation factor at 5 µM. 96,000 tested, under 10 active. AID 1025;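 active = activation factor of at least 2 at 5 µM in the primary screen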
CYP2C9 activ – increases human cytochrome P450 2C9 activity; recombinant CYP2C9, luciferin-H conversion, luminescence; active compounds read high; factor 1 = untreated enzyme, 0 = blocked; activation factor at 5 µM; hit rate 1.4% among 96,000; P11712; AID 1024;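 active = activation factor of 2 or more for CYP2C9 at a 5 µM dose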
A number is an active result; – = inactive; · = no result shown.

SMILES	CYP2C19 inh	MRP-1 activ	CYP2C9 inhib	MRP resist rev	CYP2C19 act	CYP2C9 activ
CCN1CCN(c2nc3ccccc3nc2C(C#N)C(=O)OCc2ccccc2)CC1 (stereo unspecified)	82	–	57	–	–	–
C=C(C)CSc1nnc([C@@H]2CCCN2C(=O)OC(C)(C)C)o1	–	–	–	–	–	–
O=C1c2cccnc2C(O)N1Cc1ccc(F)cc1 (stereo unspecified)	·	–	·	–	·	·
COc1cc(/C=N\NC(=O)c2sc(N)nc2C)cc(OC)c1OC	–	–	–	·	–	–
CSc1cccc(NC(=O)CSc2ccc(Cl)cc2)c1	60.6	–	–	–	–	–
COc1ccccc1NC(=O)N(Cc1ccccc1)C1=NCC(C)S1 (stereo unspecified)	–	–	73	–	–	–
Cc1ccc2c(c1)C1CCCC3C1N2CC(=O)N3Cc1ccccc1 (stereo unspecified)	99.3	–	100.1	–	–	–
Cc1ccc(NC(=O)CS(=O)CC(=O)NCCCc2ccccc2)cc1Cl (stereo unspecified)	–	–	–	·	–	–
O=C(NCCc1c[nH]c2ccccc12)c1ccc(-n2cnnn2)cc1	53	–	–	–	–	3.1
COc1ccc(S(=O)(=O)Cc2ccc(C(=O)NC3CC3)o2)cc1	–	–	–	–	–	2.2
O=C(NCC1CCCO1)c1ccc2c(c1)C(=O)N(C1CCCCC1)C2=O (stereo unspecified)	–	–	61	–	–	–
COCC(C)n1c(C)cc(C(=O)CSc2ccc(NC(C)=O)cc2)c1C (stereo unspecified)	81	–	–	–	–	–
O=S(=O)(NCC1CCCO1)c1ccc(Oc2ccccc2)cc1 (stereo unspecified)	95	–	83	–	–	–
CCCCc1ccc(NC(=S)Nc2ccc(Cl)c(S(=O)(=O)N(C)C)c2)cc1	·	–	·	·	·	·
c1ccc2c(c1)CCN(CCCNc1nc3ccccc3n3cnnc13)C2	–	–	–	–	–	–
CC(OC(=O)CCCN1C(=O)c2ccccc2C1=O)C(=O)Nc1ncc(Cl)cc1Cl (stereo unspecified)	–	–	–	–	–	–
CC1(C)N=C(/C=N/O)CN1O	–	–	–	–	–	–
CCOC(=O)c1ccc(NC(=O)CSc2nnnn2CCCO)cc1	58	–	–	–	–	–
Cc1cc(C2N=C(N)Nc3nc4ccccc4n32)c(C)n1-c1ccccc1Cl (stereo unspecified)	69	–	80	–	–	–
COc1ccc(Cl)cc1-n1c(=S)sc2c(=O)[nH]c(SCC(=O)NCC3CCCO3)nc21 (stereo unspecified)	–	–	53	–	–	–
COc1cc(C2NC(=O)NC(C)=C2C(=O)OC2CCCCC2)cc(Br)c1O (stereo unspecified)	79	·	96	–	–	–
S=c1nc(C2CCCCC2)[nH][nH]1	–	–	–	–	–	–
Cn1c(C(=O)NCc2ccccc2)cc2oc3ccccc3c21	52	5.2	91	–	–	–
O=C(Nc1ccccc1Cl)C1CCN(Cc2cnn(-c3ccccc3)c2-n2cccc2)CC1	–	–	–	–	–	–
CC(C)(C)c1ccc(NC(=S)NCc2cccs2)cc1	–	–	–	·	–	–
SMILES	CYP2C19 inh	MRP-1 activ	CYP2C9 inhib	MRP resist rev	CYP2C19 act	CYP2C9 activ
Cn1c(N)c(C(=O)c2cc(-c3ccccn3)nc3ccccc23)c(=O)[nH]c1=O	–	–	–	–	–	–
Nc1c(Nc2ccccc2)c2ccccc2oc1=O	95.0	–	79.6	–	–	–
COc1cc(OC)cc(C(=O)Nc2cccc(N3CCCC3)c2)c1	–	–	–	–	–	–
Cc1nc2ccc(S(=O)(=O)N(C)CC(=O)NCc3ccc4c(c3)OCO4)cc2s1	57	–	53	·	–	–
COc1ccc(NC(=O)CCN2CCN(S(=O)(=O)c3ccc(Cl)cc3)CC2)cc1	70.7	–	75.1	–	–	–
O=S(=O)(NCc1ccccc1)c1cccc2cccnc12	79	–	78	–	–	–
CC(C)CC(=O)c1c[nH]c(C(=O)NCC2CCCO2)c1 (stereo unspecified)	–	–	–	·	–	–
Cc1nc2ccccc2n1CC(=O)N/N=C\C=C\c1ccccc1	–	–	–	·	–	–
CC(=O)N(CCC(Cc1ccccc1)c1ccc2c(c1)OCO2)Cc1ccccc1F (stereo unspecified)	87.7	–	95.9	·	–	–
Cc1ccc(S(=O)(=O)/N=S(\C)CC2CC2(Cl)Cl)cc1 (stereo unspecified)	58	–	–	–	–	–
C=CCn1c(O)c(C2=c3ccccc3=NC2=O)s/c1=N/c1nccs1	–	–	61	–	–	–
O=C(Nc1nnc(C2CC2)s1)c1ccncc1	–	–	56	–	–	–
c1ccc(C2=Nc3ccccc3SC2c2nc3ccccc3[nH]2)cc1 (stereo unspecified)	–	–	–	–	–	–
c1ccc(OCCn2cnc3ccccc32)cc1	–	–	–	–	–	–
Cc1ccc(-n2nnnc2SCC(=O)Nc2ccccc2N2CCCCC2)cc1C	80	–	–	–	–	–
CC1CCN(C(=O)CN(c2ccc(Cl)c(C(F)(F)F)c2)S(C)(=O)=O)CC1	75	–	–	–	–	2.3
COc1ccccc1N1CCN(CC(=O)c2c(C)[nH]c3cc(C)ccc23)CC1	62.2	–	–	–	–	–
CCc1nc(SCC(=O)N2CCCc3ccccc32)c2oc3ccccc3c2n1	–	–	73.8	–	–	–
CCOC(=O)c1cc(-c2ccccc2)sc1NC(=O)C(C)OC(=O)c1cccnc1OCC (stereo unspecified)	·	–	·	·	·	·
Nn1c(Nc2ccccc2)nc2sc3c(c2c1=O)CCC3	75	–	98	–	–	–
Cc1cc(NC(=O)CSc2nnc3c4c(C)c(C)sc4ncn23)no1	–	–	56	–	–	–
CCOC(=O)c1nnn(-c2nonc2N)c1-c1cccs1	67.6	–	–	–	–	–
Cc1cc2cc(CN(C(=O)C3CC3)C3CCCC3)c3nnnn3c2cc1C	95.6	–	71.6	–	–	–
O=C(c1ccco1)N1CCN(S(=O)(=O)c2cccc(C(F)(F)F)c2)CC1	82.6	–	70.7	·	–	–
COC(=O)c1ccc(CSc2nccn2C)cc1	65.1	–	–	–	–	–
SMILES	CYP2C19 inh	MRP-1 activ	CYP2C9 inhib	MRP resist rev	CYP2C19 act	CYP2C9 activ
Fc1ccc(Oc2nccc(-c3ccc(Cl)cc3)n2)cc1	–	–	–	·	–	–
CCn1nnnc1SCC(=O)Nc1nc(-c2cccs2)cs1	·	–	·	–	·	·
COc1ccc(-n2c(SCC(=O)Nc3ccc4c(c3)OCO4)nc3c(c2=O)SCC3)cc1	–	–	58	–	–	–
O=C(COC(=O)c1cccc(S(=O)(=O)NCc2ccccc2)c1)c1ccccc1	·	–	·	·	·	·
COc1cccc(OCCCOc2ccccc2C(C)C)c1	–	–	–	·	–	–
COc1cc(S(=O)(=O)n2c(C)nc3ccccc32)ccc1F	94	–	–	–	–	–
